# Results as given in PubChem BioAssay (NCI).
# This is part of a sample that, as a whole, favours compounds with a hit. Of some 83,000 tested, about 20% had one in any assay.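 Activity criterion: percent growth below 10, measured after cells in 96-well plates were exposed to a single compound concentration for 48 hours.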 A number with no mark means an inactive call. Calls of active or inactive are those of the source.
# How the values were obtained:
# Experiment in all cases: NCI-60 one-dose screen, 48 h (100 = growth as untreated, 0 = no growth, -100 = all killed)
# Conditions in all cases: 10 µM unless noted
# [1] = system: SR leukemia
# [2] = system: RPMI-8226 leukemia
# [3] = system: OVCAR-8 ovarian
# [4] = system: OVCAR-5 ovarian
# [5] = system: OVCAR-4 ovarian
# [6] = system: SK-OV-3 ovarian
# [7] = system: IGROV1 ovarian
# [8] = system: OVCAR-3 ovarian
# [9] = system: HS 578T breast
# [10] = system: NCI/ADR-RES ovarian
# [11] = system: T-47D breast
# [12] = system: BT-549 breast
# [13] = system: MDA-MB-435 melanoma
# [14] = system: SW-620 colon
# [15] = system: MCF7 breast
# [16] = system: HCT-116 colon
# [17] = system: HCC-2998 colon
# [18] = system: KM12 colon
SMILES,growth [1],growth [2],growth [3] [%],growth [4] [%],growth [5],growth [6],growth [7] [%],growth [8],growth [9],growth [10] [%],growth [11],growth [12],growth [13],growth [14],growth [15],growth [16],growth [17],growth [18]
Cc1cc(NCc2cc(Nc3ccnc4cc(Cl)ccc34)ccc2F)nc(N2CCOCC2)n1,-13% (active),29.4%,36.3,76.5,7.29% (active),0.55% (active),49.7,16.1%,16.5%,25,-54.8% (active),75.3%,-18.4% (active),32.5%,6.18% (active),2.23% (active),55.8%,44%
O=C1C=C[C@]2(C[C@@H](c3cccc(C(F)(F)F)c3)O[C@@H](c3cccc(C(F)(F)F)c3)O2)O1,9.17% (active),-2.8% (active),38.5,86.2,48.9%,84.9%,22.3,-33.1% (active),-4.02% (active),51.3,-49.6% (active),-52.4% (active),-74.7% (active),-48.1% (active),-7.92% (active),-70.6% (active),18%,6.02% (active)
COc1ccc(-c2ccc3c(c2)sc2nc(-c4ccc(F)cc4)cn23)cc1,93.4%,76.7%,68.5,70.7,73.6%,84.2%,100,88%,99.2%,85.5,55.1%,105%,74.3%,98.8%,33.3%,42.3%,29.3%,64.8%
CN1CCN(CCCOc2ccc3nc(Nc4ccc(F)c(F)c4)ccc3c2)CC1,-6.22% (active),28.8%,53.1,41,51.2%,49.6%,58.9,67.4%,33.8%,70.6,14.6%,79.9%,-72.3% (active),-32.2% (active),11.8%,5.76% (active),-24.6% (active),11.8%
COc1ccc(CN2C(=O)C(Cl)=C(Nc3cccc(C(F)(F)F)c3)C2=O)cc1,9.34% (active),42.6%,42.5,55.1,47.6%,75.8%,36.1,62%,57%,38.9,60.8%,26.3%,25.5%,28.8%,29.5%,28.9%,53.2%,70.2%
N#CC1=C(NC=O)Oc2c(ccc3ccccc23)C1c1ccccc1 (configuration not stated),22.9%,19.1%,23.6,88.9,64.5%,16.3%,38.6,3.87% (active),11.3%,20.4,25.2%,25.9%,-33% (active),21.3%,17.5%,21.1%,63%,30.7%
N[C@@H](CCCCNCC(=O)O)C(=O)O,99.3%,116%,105,102,101%,103%,108,114%,98.2%,101,96.9%,111%,102%,101%,105%,106%,103%,101%
COC1=C(OC)C(=O)C(OC)=C(OC)C1=O,94.4%,102%,93.4,108,42.1%,110%,101,99.3%,97%,98,94.2%,101%,103%,101%,99.5%,98.6%,89.3%,100%
COc1cccc(-c2nn(-c3ccccc3)cc2-c2ccnc(NCCCNC(=O)c3cccc(C(F)(F)F)c3)c2)c1,-29% (active),9.33% (active),22.4,71.6,31.3%,28.3%,58.8,41.4%,33.7%,22.6,-19.6% (active),1.62% (active),24.6%,33.2%,18.1%,10.6%,21.7%,23%
